This is a sample that favours compounds with a hit; in the whole collection about 12% have one here.
BAZ2B block: blocks human BAZ2B; Potency, µM (series often up to 114 µM), most hits filed as inhibitors; 360,000 tested, 4.4% active; Q9UIF8; AlphaScreen BAZ2B-H3K14Ac peptide displacement; also: nearly all actives have a fitted effect of over 60% in size
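AlphaScreen luminescence quantifies BAZ2B engagement of H3K14Ac peptide; the protein and biotinylated peptide are both at 50 nM final, buffer PBS pH 7.4 with 0.01% Tween-20, all steps at room temperature.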
L3MBTL1 inh: blocks human L3MBTL1. Potency, µM (series often up to 57.1 µM), most hits filed as inhibitors. AID 485360. AlphaScreen L3MBTL1–H3K9me1 peptide binding. 230,000 tested, 0.66% active; also: nearly all actives have a fitted effect of over 60% in size
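L3MBTL1 50 nM + b-AHA-H3(1-15)K9me1 75 nM, 30 min RT; compound added, 30 min RT; streptavidin donor/Ni-chelate acceptor beads 10 ug/mL each final, 30 min RT dark; AlphaScreen read.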
JMJD2A Tudor inh: blocks the human JMJD2A Tudor domain | AlphaScreen JMJD2A-Tudor / H3K4me3 peptide binding | Potency, µM (series often up to 114 µM), hits mostly inhibitors | 390,000 tested, 4.4% active; also: nearly all actives have a fitted effect of over 50% in size
Sfp inh: blocks B. subtilis Sfp PPTase activity; 310,000 tested, 3.5% active; Biochemical Sfp PPTase activity, qHTS; Potency, µM, usual class: inhibitors;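 also: the enzyme is Sfp with the accession as filed and its product quenches rhodamine fluorescence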
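Buffer: 50 mM Hepes-Na pH 7.6, 10 mM MgCl2, 0.01% Nonidet P-40, 0.01% BSA. Enzyme 15 nM, pre-exposed to compound 15 min; substrates then added and fluorescence change tracked over 30 min.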
HP1b binding inh: inhibitors of HP1-beta chromodomain binding to methylated histone tails | 390,000 tested, 0.56% active | P83916 | Potency, µM (titrated, usually from 114 µM), hits mostly inhibitors | AID 540317 | AlphaScreen HP1-beta / biotin-H3K9me3 peptide binding; also: nearly all actives have a fitted effect of over 70% in size
Target sequence (P83916 whole entry, looked up): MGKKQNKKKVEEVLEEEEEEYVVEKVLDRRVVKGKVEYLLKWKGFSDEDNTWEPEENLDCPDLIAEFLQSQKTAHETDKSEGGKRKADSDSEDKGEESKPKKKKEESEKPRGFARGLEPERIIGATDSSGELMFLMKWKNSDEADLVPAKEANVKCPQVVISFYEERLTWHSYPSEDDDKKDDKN
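Compound inhibition of the preformed complex between 50 nM HP1-beta and 50 nM biotinylated H3K9me3 peptide was read by AlphaScreen. Buffer was PBS pH 7.4 with 0.01% Tween-20. Incubations ran 30 min at room temperature, with 10 ug/mL donor/acceptor beads.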
G9a inh: inhibitors of human histone lysine methyltransferase G9a | G9a H3K9 monomethylation, AlphaScreen, 2 h | Potency, µM (doses to about 102 µM), most hits filed as inhibitors | 350,000 tested, 8.8% active; also: nearly all actives have a fitted effect of over 75% in size
Target sequence (Q96KQ7 913-1193 limits assumed): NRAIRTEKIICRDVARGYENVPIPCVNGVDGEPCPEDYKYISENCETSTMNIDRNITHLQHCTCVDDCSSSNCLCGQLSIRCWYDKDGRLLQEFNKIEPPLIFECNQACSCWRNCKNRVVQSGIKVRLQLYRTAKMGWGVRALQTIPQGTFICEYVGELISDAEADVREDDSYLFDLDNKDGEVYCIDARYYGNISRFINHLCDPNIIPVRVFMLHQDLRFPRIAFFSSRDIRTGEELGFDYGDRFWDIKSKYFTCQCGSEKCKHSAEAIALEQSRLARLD
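Enzyme 20 nM + cpd, 15 min RT; add b-H3K9 pep 500 nM / SAM 20 uM; 2 h RT; anti-H3K9me1 Ab 0.5 ug/mL + SA donor / anti-rabbit acceptor beads 20 ug/mL each, 10 min; AlphaScreen read.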
A number is an active result; n = inactive; u = inconclusive; x = no result shown; [ ] = remark or other dose. Calls follow the shape of the dose curve; as a rule, active = well fitted curve in the direction sought with a large enough effect; inconclusive = small, poorly fitted or top-dose-only effect, or another doubt; inactive = no such curve, though single readings can be large; an effect the other way counts as inactive or inconclusive.

SMILES	BAZ2B block	L3MBTL1 inh	JMJD2A Tudor inh	Sfp inh	HP1b binding inh	G9a inh
COc1ccc(CNC(=O)C2CCN(c3nc4ccccc4[nH]3)CC2)c(OC)c1	n	x	n	x	n	n
COc1ccc(-n2ncc3c2CC(C)(C)CC3NC(=O)c2ccc(OC)o2)cc1 (stereo not given)	u	x	n	n	n	n
CCOC(=O)c1cc(S(=O)(=O)Nc2cc(OC)ccc2OC)[nH]n1	n	x	u	x	n	11µM
Cc1ccc(C(C)C)c(OCC(=O)c2c(O)c3ccccc3oc2=O)c1	x	x	45µM	x	n	x
O=C(Nc1nnc(C2CC2)s1)C1Cc2ccccc2CN1C(=O)c1ccco1 (stereo not given)	50µM	u	u	40µM	u	20µM
CCOC(=O)c1cccc2c1N[C@@H](c1ccc(F)cc1)[C@H]1CC=C[C@@H]21	u	x	40µM	x	u	10µM
Cc1nn(CCC(=O)NCc2ccc(N(C)C)cc2)c(=O)c2nn(-c3ccccc3)c(C)c12	n	x	n	n	n	45µM
COCCN(C(=O)COC(=O)Cc1coc2cc3c(cc12)CCC3)c1c(N)n(Cc2ccccc2)c(=O)[nH]c1=O	50µM	u	45µM	x	u	40µM
Cc1cc(C)cc(-n2cc(C(=O)O)c(=O)cc2C)c1	79.4µM	n	n	n	n	28.2µM
Cc1ccc(N=C2NC(=O)/C(=C/c3cccnc3)S2)c(C)c1	n	n	n	n	n	x
CC1Cc2ccccc2N1C(=O)c1cnc2n(c1=O)CCS2 (stereo not given)	n	x	n	n	n	45µM
CCOc1cc(C2C(C(=O)c3ccc(C)o3)=C(O)C(=O)N2CCc2ccccc2)ccc1O (stereo not given)	u	n	u	n	n	45µM
COc1ccc(N(CC(=O)NC2CCCC2)C(=O)Cn2nnc(-c3ccc(OC)c(OC)c3)n2)cc1	n	n	n	n	n	n
CCC(=O)Nc1ccc(C(=O)CSc2nnc(-c3ccc(O)cc3)n2CC2CCCO2)cc1 (stereo not given)	u	x	u	79.4µM	n	44.7µM
CN(C)CCN(C(=O)c1ccc2c(c1)OCCO2)c1nc2cc3c(cc2s1)OCO3	u	x	u	n	n	x
COc1ccccc1C(=O)NCCC(=O)NC1CCC(C)CC1 (stereo not given)	n	n	n	x	n	u
Fc1cccc(CNc2ncnc3ccc(-c4cccnc4)cc23)c1	n	n	x	x	x	n[12.7 µM]
COc1ccc(N2CCN(C(CNC(=O)c3ccc(C)cc3)c3ccc4c(c3)OCO4)CC2)cc1 (stereo not given)	20µM	x	28.2µM	x	n	8.91µM
O=c1cc(O)sc2ccccc12	n	n	n	n	n	n
Cc1nn(Cc2ccccc2)c(Cl)c1/C=C1\NC(=S)NC1=O	n	n	n	40µM	n	40µM
COC(=O)C1C2CC(C(Br)C2Br)C1C(=O)O (stereo not given)	x	x	n	x	n	x
C=CCn1c(C)cc(C(=O)CN2C(=O)NC3(CCCc4ccccc43)C2=O)c1C (stereo not given)	u	x	u	n	u	45µM
CSc1ccc(/C=N/NC(=O)CN2CCN(Cc3ccccc3Cl)CC2)cc1	n	n	n	u	n	n
COc1ccc2c(C)cc(SCC(=O)Nc3ncc(Cl)cc3Cl)nc2c1	n	n	n	n	n	25µM
CC1CN(S(=O)(=O)c2ccc(C(=O)Nc3nnc(-c4ccccn4)o3)cc2)CC(C)O1 (stereo not given)	x	x	89.1µM	n	n	n
SMILES	BAZ2B block	L3MBTL1 inh	JMJD2A Tudor inh	Sfp inh	HP1b binding inh	G9a inh
CC(C(=O)Nc1ccccn1)(c1ccccc1)c1ccccc1	n	n	n	n	n	x
CSc1ccc(CN2CCSCC2)cc1	79µM	n	13µM	n	u	13µM
O=C(c1ccc(Br)o1)N1CCN(c2ccccn2)CC1	n	n[11.4 µM]	n	25µM	n	n[12.7 µM]
COC(=O)CN1CC(=O)N(c2ccccc2)C1=S	n	n	n	n	n	n
Cc1cc(N2C(=O)C(O)=C(C(=O)c3cc4ccccc4o3)C2c2cccc(Cl)c2)no1 (stereo not given)	n	x	u	n	n	40µM
Cc1c(C(=O)OCC(=O)N2CCC(C)CC2)oc2ccccc12	n	n	n	x	n	n[12.7 µM]
N#Cc1cccc(NC(=O)N2CC[C@@]3(CCCN(C(=O)c4cccc(F)c4)C3)C2)c1	x	x	x	n	x	n[12.7 µM]
COCCNC(=O)CSc1nc2cc3c(cc2c(=O)n1CCCCCC(=O)NCCc1ccc(OC)c(OC)c1)OCO3	n	x	n	x	n	n
COc1ccc(C(O)(CCN2CCCCC2)C2CCCCC2)cc1 (stereo not given)	n	x	n	n	n	50µM
Cc1cccn2c(=O)c(C=O)c(Cl)nc12	n	n	n	n	n	n[12.7 µM]
CCn1cc(C(=O)O)c(=O)c2cc(F)c(N3CCNCC3)nc21	x	x	n	n	n	n[21.5 µM]
O=c1[nH]c(CSc2nnc(Nc3ccccc3)s2)nc2ccccc12	n	n	u	n	n	n
CCCCn1c(N)c(N(CC(C)C)C(=O)c2cnccn2)c(=O)[nH]c1=O	n	n	n	x	n	n[12.7 µM]
O=C1CCC(=O)N1c1nc2n(n1)C(c1ccccc1)C=C(c1ccc(Br)cc1)N2 (stereo not given)	u	u	u	u	n	25µM
Cc1ccc2nc(NC(=O)c3ccccn3)sc2c1	n	x	n	n	n	n
N#CC1=C(N)C2=CCCC[C@H]2[C@H](c2ccc(Br)cc2)C1(C#N)C#N	n	n	n	7.08µM	n	u
CC1(C)Oc2ccc3ccc(=O)oc3c2/C(=C/Nc2ccccc2)C1=O	u	x	u	n	n	70.8µM
C[C@@H]1CCCCCCCCC(=O)OCCN[C@H](C)CCCCCCCCC(=O)OCCN[C@H](C)CCCCCCCCC(=O)OCCN1	x	n	n	x	n	x
O=C(CNC(=O)c1cccs1)Nc1ccc2c(c1)OCCO2	n	n	n	x	n	n[0.501 µM]
COC(=O)c1ccccc1OCCOc1ccccc1C(=O)OC	n	n	n	n	n	n
CCN1CCN(Cc2c(C(=O)N/N=C(\C)c3ccc(Cl)c(Cl)c3)nnn2-c2nonc2N)CC1	n	x	x	n	x	45µM
O=C(C[n+]1ccccc1)N/N=C/c1ccc(Br)cc1	n	n	n	x	n	n[2.33 µM]
COc1ccc(C2/C(=C(/O)c3ccc(F)cc3)C(=O)C(=O)N2CCCN(C)C)cc1 (stereo not given)	x	x	n	x	n	x
COc1c(Cl)cc(Cl)cc1CNCc1ccccc1	n	n	n	n	n	n
CCN(CC)CCN(C(=O)CCS(=O)(=O)c1ccccc1)c1nc2cc(OC)c(OC)cc2s1	n	x	n	u	n	18µM
Cc1ccc(CN2CCN(/N=C\C=C\c3ccccc3)CC2)cc1	28µM	u	40µM	n	u	35µM
C(=N\n1cnnc1)/c1cccs1	n	x	n	n	n	n[12.7 µM]
CCOC(=O)CSc1nc2cc(OC)c(OC)cc2cc1C#N	x	x	n	x	n	x
